Results on 20 molecules are retold here after the supplement of paper PMC12632987.

Whole data set: some 4,500 sequences, median “median log2 fold change of GCK-ALFA target abundance (FLAG IP / Myc IP barcode read proportion)” near 0.078, cut for the lowest 2% near -0.6. Only a selection was taken, and the lowest values are over-represented in it overall.

B1: GBRAP_137_3622 (protein)
chain: KKVTITFYEEDGVAIAEITADTSVDKEKVLALVEEVAEEHGVQLVEALVEPDEPLVLYLVGTPEQVIAAVKDLIERLKSELGIEVVLESEGAEELVEEVK
B2: GBRAP_137_3623 (protein)
chain: KKVKITFYEEDGVAIAEITADTSVDKEKVLEIVEEVAEKHGVKLVVALTEPDEPAVFYLVGTPEQVIAAVKELIKRLKEELGIEVELSSEGAEELVEEVK
B3: GBRAP_160_4497 (protein)
chain: SERKERAKERARELVEEAAEAIREEEGEGKEQIARAYAGDIALELLELGVVSEEQEEEVLRLAEEGFRRMVEASEKGEEELERAAEELKRRLEELIEEFA
B4: GBRAP_160_4123 (protein)
chain: KEKKRKTLLDSAKDVEETLKIIEDLSPEEAGTLAIVTLGQILLDNDELDDEFPEIEKLADEAIEKLRETAKTDPEKLKELSKELLEEIRELLLKKAEELK
B5: GBRAP_52_5921 (protein)
chain: SDEEARALAEAILEAALAGREDELRALIKRLVEEKSLEEIKRVIEELARLTAELGPEHYDLFADIMDLLLDAAEEAGRDVEEVDYAIAEAAGLLYDAEQA
B6: GBRAP_160_4321 (protein)
chain: SALMEELKKEIEEIAEEAKELIEGESPEQRRTIVKVALGEILLLAIENPEISDELEDKIAEIADAAEAELDANPDLSEEEVKELLEKAVKEILELIEKEE
B7: GBRAP_160_3995 (protein)
chain: SEKKKKLLEKIKEILEETYELMKGESPEERLAIARVAAGDILLELFESELVSDETEEKIDEVLDEFVATVEANPDMSDEELKELLEETLEKIEKIIEENS
B8: GBRAP_160_4762 (protein)
chain: KEELKKLKEEIEEIFKEHIELLKEVPKEKAVTVVEGAMGEVLMLAFSSEAVSDELEEKIGEIMDEAVERAKENKDAPVEVHIKILEEAREKILELIEEEI
B9: GBRAP_52_6056 (protein)
chain: MEARIEALARAIAAAIAAGDLDAALALLREAIATLTPEEIRRTLQLAARLVAGLGEEAHERFVELLDEAHELMIEAGISEEEADIIVGDAEAALARAVAA
B10: GBRAP_117_2594 (protein)
chain: SATLEEVRKRVEELVERIRKALEEMKTLSEEERKRLREELLEEATKEVKEMLKLTDAETVEEFFAEALADLSPEERVEAYIIFEEALADAEDELKEEEEA
B11: GBRAP_128_3594 (protein)
chain: SVEEVRAYVREALAAMKEADAETRREIADALMERLLTLSDEEQRAAFETIEELLPELSAEDLDILADALREHRPRFSPEGANLAADVEVEALNEREELEE
B12: GBRAP_80_6786 (protein)
chain: MEEEIEKLIEEIEKKNPEVAKIIKEIVELLKEIGVPLEIIKEIVEVFLDALSLPKETQLKIAKEVLEEAKELSEYKDEFSPEDIGRMVLAEALTLVELAK
B13: GBRAP_83_6928 (protein)
chain: KEKIVVAANDDNIDEAFEAAIDLQKNEGYEVDVEVIITKEGFPKLKKAFEKMAKAGWNGTLDILAVGATKEEVEKLKAELEAIAKKYGVNVKINVTQVEP
B14: GBRAP_160_4685 (protein)
chain: SEKVEEAEEFLEEEFAEVVELFDEVTREELAAFVRVAFGEIILELEELGLLTDEVAEVIDEEEERIVDAILNDPNITKEEFAALLEEAAEEIVEELEEEA
B15: GBRAP_184_5239 (protein)
chain: MVLERTIKAENEEELREKMKEVMEEAEKKGAKVRLLIEVEKLTREKAETLAEMIKEMAAKGLLELVGVVSSEPISEEIVDLLVEAADEAGVKLVIAEPEI
B16: GBRAP_52_6331 (protein)
chain: SHEEVEKMAEELYKAIVAGKEEEAKKLAEEMVETLSSEEILEAARIVAERVAKEGDEVKVRAAEVFEYLAELVEEKRGDERTAAEILGIYATTLYAAEQA
B17: GBRAP_11_2762 (protein)
chain: MKEKYERLAELAERAAELVDRLLAEGVDDAELLAELERLLRELREETKKIGDKALEKDVEIAEELFRALQADPANAEAYARELRAQLRVLAGQYLLLAEE
B18: GBRAP_35_5533 (protein)
chain: NSDEEIAEMLLNTMEALVDALPDVSPEQQLALARHLIRLAEDFLELKTKSAELIKRLIEVLERAIELIKKSSLPPEQQEELIRELEELRERAKELLKEVE
B19: GBRAP_128_3244 (protein)
chain: SQEELLEEAKKLVDEIVEADVEEAKELTKKLIELMKKLNKESREEVADYLIEKLKELSAEKLEAVADTLRENRPKLDDYTAALVAGVEIEALELALEQEE
B20: GBRAP_128_3242 (protein)
chain: SQEELLEEAKKLIEEIVKADVETAKKLTEKLIELLKKLNDEAREEVAEYLEKELEKLSAEKLEAVADTLRENRPKLDPYTAALVAGVEIDALELALEKEE

The target of this experiment is GABARAP, O95166. The experiment can be described thus: median log2 fold change of GCK-ALFA target abundance (FLAG IP / Myc IP barcode read proportion) (log2 ratio); each designed protein is fused to an ALFA-tag nanobody in HEK293 cells to bring the named protein to FLAG-tagged glucokinase (GCK); Myc marks an untargeted standard; higher = target protein stabilised (more abundant). The note with it: target protein: 3xFLAG-MCP-GCK-ALFA reporter; HEK293 landing pad (RPLP). The method, boiled down: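 Binders fused to an ALFA nanobody were recombined as a library into HEK293 landing-pad cells, which were induced with 2 μg mL^−1 doxycycline and then transfected to express a FLAG-tagged target and a Myc-tagged standard. After 48 h, circular RNA barcodes recovered by anti-FLAG and anti-Myc immunoprecipitation of lysates were reverse transcribed, amplified and sequenced. Each binder's target abundance is the median log2 ratio of FLAG to Myc barcode read proportions, from barcodes present at ≥10^−7 in both replicates, binders carrying ≥3 barcodes per replicate, a 10^−6 pseudocount and pooled replicates.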
Sequence of GABARAP, O95166 (O95166 whole entry, the tested form may be a part): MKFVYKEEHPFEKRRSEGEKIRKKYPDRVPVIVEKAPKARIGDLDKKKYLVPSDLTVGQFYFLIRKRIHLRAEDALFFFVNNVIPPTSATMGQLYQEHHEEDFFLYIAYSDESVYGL
On to B1, for which the “median log2 fold change” value was -0.288. In the case of B2, the “median log2 fold change” value is -0.628.

For B3, the “median log2 fold change” value is 0.292. With B4, the “median log2 fold change” value is 0.128. Consider B5, for which the “median log2 fold change” value was -0.394. B6: the “median log2 fold change” value is -0.0253.

Regarding B7, the “median log2 fold change” value was -0.00842. B8: the “median log2 fold change” value was 0.0708. With B9, the “median log2 fold change” value was -0.851. For B10, the “median log2 fold change” value came out at 0.152. On to B11, for which the “median log2 fold change” value is -0.0656. For B12, the “median log2 fold change” value is -0.00858. On to B13, for which the “median log2 fold change” value amounted to 0.0213. Consider B14, for which the “median log2 fold change” value was -0.679. For the molecule B15, the “median log2 fold change” value is 0.163. As for B16, the “median log2 fold change” value was found to be 0.372. With B17, the “median log2 fold change” value came to 0.183. As to B18, the “median log2 fold change” value is -0.115.

For B19, the “median log2 fold change” value is -0.658. With B20, the “median log2 fold change” value is -0.0414.
